Shown are actives, neighbours in structure and some others; about 2.4% of the full set was active somewhere.
ABHD5 PLIN5 PPI: ABHD5-PLIN5 protein interaction inhibition. Q00G26+Q8WTS1. Split G. princeps luciferase complementation, luminescence, 4 h. inhibition, % at 4 µM. 0.78% of 360,000 active. AID 602281;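 active = inhibition above the mean inhibition across every tested compound plus 3 SD, cut at about 22% in these data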
TLR9-MyD88 inh: inhibitors of human TLR9-MyD88 binding. CHO BLA complementation TLR9-MyD88, CCF4 FRET ratio. inhibition, % at 4.98 µM. Q9NR96+Q99836. 0.21% of 340,000 active. AID 504734;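 active = inhibition above the mean over all tested compounds plus 3 SD, cut at about 21% in these data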
Target sequence (Q99836 whole entry, looked up): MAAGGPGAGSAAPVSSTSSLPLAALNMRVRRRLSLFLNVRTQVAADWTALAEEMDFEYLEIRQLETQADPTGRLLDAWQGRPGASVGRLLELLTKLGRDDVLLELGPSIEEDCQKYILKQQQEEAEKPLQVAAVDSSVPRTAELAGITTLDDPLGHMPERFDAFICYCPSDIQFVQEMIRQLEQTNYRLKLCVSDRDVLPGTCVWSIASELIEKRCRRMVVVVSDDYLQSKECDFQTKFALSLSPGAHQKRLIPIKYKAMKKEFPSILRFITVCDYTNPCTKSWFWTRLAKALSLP
Target sequence (Q9NR96 whole entry, looked up): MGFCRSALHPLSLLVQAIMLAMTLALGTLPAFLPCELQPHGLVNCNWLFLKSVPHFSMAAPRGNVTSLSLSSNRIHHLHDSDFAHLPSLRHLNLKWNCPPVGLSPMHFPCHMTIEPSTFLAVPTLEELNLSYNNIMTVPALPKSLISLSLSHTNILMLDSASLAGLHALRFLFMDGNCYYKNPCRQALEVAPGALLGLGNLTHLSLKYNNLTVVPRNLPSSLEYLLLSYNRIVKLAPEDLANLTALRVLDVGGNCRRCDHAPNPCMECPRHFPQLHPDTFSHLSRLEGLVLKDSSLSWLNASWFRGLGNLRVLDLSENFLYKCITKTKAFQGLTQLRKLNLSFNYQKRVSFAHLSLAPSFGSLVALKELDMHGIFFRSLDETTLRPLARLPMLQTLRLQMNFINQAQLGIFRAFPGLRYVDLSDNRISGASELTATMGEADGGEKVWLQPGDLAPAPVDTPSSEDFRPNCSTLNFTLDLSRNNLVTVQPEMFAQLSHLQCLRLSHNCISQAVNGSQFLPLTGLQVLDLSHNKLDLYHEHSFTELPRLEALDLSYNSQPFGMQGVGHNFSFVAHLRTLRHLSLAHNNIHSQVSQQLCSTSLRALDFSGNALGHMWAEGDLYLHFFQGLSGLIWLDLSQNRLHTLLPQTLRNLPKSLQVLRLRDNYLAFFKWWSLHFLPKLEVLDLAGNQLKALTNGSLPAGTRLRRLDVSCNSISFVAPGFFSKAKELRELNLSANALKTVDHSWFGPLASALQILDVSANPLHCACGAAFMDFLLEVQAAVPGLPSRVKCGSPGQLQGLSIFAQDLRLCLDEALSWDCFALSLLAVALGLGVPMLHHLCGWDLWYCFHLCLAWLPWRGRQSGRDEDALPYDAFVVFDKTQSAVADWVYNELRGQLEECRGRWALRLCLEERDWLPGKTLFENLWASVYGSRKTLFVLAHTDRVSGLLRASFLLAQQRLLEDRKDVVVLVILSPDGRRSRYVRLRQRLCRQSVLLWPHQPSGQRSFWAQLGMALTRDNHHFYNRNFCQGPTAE
CRFBP-R2 block: blocks CRF-induced signaling of the CRF-BP/CRF-R2 complex; HEK293 CRF-R2/CRF-BP, CRF-induced calcium fluorescence; inhibition, % at 11.8 µM; 0.59% of 350,000 active; AID 588475;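 active = inhibition of the ligand-induced calcium signal above about 50% at the single tested concentration, limit read from the data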
m5-HT2A agonist: mouse HTR2A agonism via beta-arrestin recruitment; 0.66% of 360,000 active; CHO-K1 mHTR2A beta-arrestin complementation, luminescence; percent of 30 µM serotonin response; activation, % at 7.6 µM;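 active = activation above a run cutoff, the mean activation of all tested compounds plus 3 SD, cut at about 14% in these data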
TLR4-MyD88 BLA: blocks binding of human TLR4 to MyD88; O00206+Q99836; HeLa CL3-4 TLR4/MyD88 BLA complementation, FRET ratio; inhibition, % at 8.4 µM; 0.18% of 200,000 active; in the data active = inhibition above about 25%
NOD2-RIPK2 inh: inhibitors of human NOD2-RIPK2 interaction; AID 624267; 0.38% of 360,000 active; inhibition, % at 4.98 µM; CHO BLA complementation NOD2-RIPK2, CCF4 ratio; O43353; in the data active = inhibition above about 21%
NOD2-RIPK2 conf: NOD2-RIPK2 interaction inhibition confirmed; CHO cells, NOD2-RIPK2 BLA complementation, CCF4 FRET; shares compounds with NOD2-RIPK2 inh; inhibition, % at 4.98 µM; 70% of 1,200 active;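 active = mean inhibition across replicates above a set limit taken from the earlier primary screen, cut at about 21% in these data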
NOD2 BLA counter: NOD2-RIPK2 counterscreen BLA reporter activity. shares compounds with NOD2-RIPK2 inh. CHO BLA reporter, CCF4 FRET ratio. inhibition, % at 4.98 µM. 57% of 1,200 active;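 active = mean inhibition above the low-control mean inhibition plus three low-control SD, cut at about 11% in these data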
Numbers stand for hits; n = inactive; x = no result given.

SMILES | ABHD5 PLIN5 PPI | TLR9-MyD88 inh | CRFBP-R2 block | m5-HT2A agonist | TLR4-MyD88 BLA | NOD2-RIPK2 inh | NOD2-RIPK2 conf | NOD2 BLA counter
CCCCC[C@H](C)N1C[C@@H](COCc2ccccc2)Oc2cc(N3CCC[C@@H]3COC)ccc2S1(=O)=O | n | x | x | n | x | n | x | x
O=C(NC(=S)Nc1sc2c(c1C(=O)O)CCCC2)c1ccccc1 | n | n | n | n | x | 35 | n | n
CCCc1nc2ccccc2n1C(CCSC)C(=O)NC(C)(C)C (stereo not given) | n | x | x | n | x | n | x | x
COc1ncc(-c2ccc(N3C(c4ccc([N+](=O)[O-])cc4)=Cc4ccccc4C3CC(C)=O)cc2)cn1 (stereo not given) | n | x | x | n | x | 34 | n | 18
S=C(c1ccc(-c2ccccc2Cl)o1)N1CCOCC1 | n | n | n | n | n | 22 | n | n
Cc1ccccc1CN1C(=O)c2ccccc2C1c1nnnn1C(C)C (stereo not given) | n | x | x | n | x | n | x | x
Cc1cc2oc(=O)cc(CN3CCN(Cc4ccccc4)CC3)c2cc1O | n | n | n | n | x | n | x | x
CCOC(=O)C1CCCN(S(=O)(=O)c2ccc3c4c(cccc24)C(=O)N3CC)C1 (stereo not given) | n | n | n | n | x | 27 | 25 | 25
Cc1ccc(C(=O)/C=C/c2cn(CN3CCN(C)CC3)c3ccccc23)cc1 | n | n | n | n | n | 24 | 26 | 38
C[C@H]1CN([C@@H](C)CO)S(=O)(=O)c2ccc(/C=C/c3ccccc3)cc2O[C@H]1CN(C)C(=O)NC1CCCCC1 | n | n | n | n | x | n | x | x
N#CC(=C1C=C(Br)C(=NO)C=C1Cl)c1cccc2ccccc12 | n | n | n | n | x | 41 | 58 | 30
Cc1ccc(N2CC(C(=O)NC3CC3)CC2=O)cc1 (stereo not given) | n | n | n | n | x | n | x | x
N#CC1=C(N)Oc2cc(O)c(Cl)cc2C1c1cccnc1 (stereo not given) | n | n | n | n | x | 31 | n | n
Cc1ccc(/C=N/Nc2ccnc3cc(Cl)ccc23)c(C)c1 | n | n | n | n | n | 21.2 | 30.5 | 41.8
COc1ccc(C(=O)NNC(=O)c2cc3ccccc3cc2O)cc1 | n | n | n | n | x | 31 | n | n
CC(C)NC(=O)C1(C)CSCC(=O)N1Cc1cccc(F)c1 (stereo not given) | n | x | x | n | x | n | x | x
COC(=O)c1cc(=O)n(Cc2ccc3c(c2)OCO3)c(=Nc2ccc(F)cc2)s1 | n | n | n | n | n | n | x | x
COc1ccc(/C=N/NC(=O)c2ccc(NC(C)=O)cc2)cc1COc1ccc(F)cc1F | n | 30.2 | n | n | x | 24.9 | n | n
CCN(CC)Cc1c(O)ccc2cc(-c3nc4ccccc4n3C)c(=O)oc12 | n | n | n | n | x | 29 | 35 | 56
O=C1c2cccc3cc([N+](=O)[O-])cc(c23)C(=O)N1CC1CCCO1 (stereo not given) | n | n | n | n | x | 24.2 | n | n
COc1ccccc1N1C(=O)CC(N2CCN(c3ccc([N+](=O)[O-])cc3)CC2)C1=O (stereo not given) | n | n | n | n | x | 22 | n | n
CCOC(=O)CS(=O)(=O)c1ccccc1 | n | n | n | n | n | n | x | x
O=C(C[n+]1cccc(C(=O)Nc2ccccc2)c1)c1ccccc1 | n | x | x | n | x | n | x | x
Cc1nn(-c2ccccc2)c(N)c1C1(O)C(=O)N(C(C)C)c2ccccc21 (stereo not given) | n | n | n | n | n | n | x | x
CC1(C)N=C(N)N=C(N)N1c1ccc(F)cc1F | n | n | n | n | n | n | x | x
SMILES | ABHD5 PLIN5 PPI | TLR9-MyD88 inh | CRFBP-R2 block | m5-HT2A agonist | TLR4-MyD88 BLA | NOD2-RIPK2 inh | NOD2-RIPK2 conf | NOD2 BLA counter
O=CNc1ccc2c3c(cccc13)-c1ccccc1-2 | n | n | n | n | x | 29 | 24 | 38
CCc1nc2c(OCC(=O)C(C)(C)C)cccn2c1N(C)C(=O)c1ccc(C)cc1 | n | x | x | n | x | n | x | x
O=C(COc1cccc2ccccc12)N1CCN(c2ccccn2)CC1 | n | n | n | n | n | n | x | x
OC(C#CCN1CCCC1)(c1ccccc1)c1cccnc1 (stereo not given) | n | x | n | n | x | n | x | x
CCC(C)NC(=O)CN1C(=O)CSc2ccc(S(=O)(=O)N3CCCC3)cc21 (stereo not given) | n | n | n | n | x | n | x | x
O=C(Cc1cccs1)NCc1ccco1 | n | n | n | n | n | n | x | x
COC(=O)c1ccn(CSc2c(F)c(F)cc(F)c2F)n1 | n | n | n | n | x | n | x | x
O=C(CN1CCN(S(=O)(=O)c2ccc(Br)cc2)CC1)N/N=C/c1ccc(Cl)c([N+](=O)[O-])c1 | n | n | n | n | n | 33.1 | 31.8 | n
O=C(Nc1ccc2c(c1)OCCO2)C(C1CC1)n1c(=O)c(-c2ccccc2)nc2ccccc21 (stereo not given) | n | x | x | n | x | n | x | x
O=[N+]([O-])c1cc(Br)c(Nc2ccccc2)c([N+](=O)[O-])c1 | n | n | n | n | x | 41 | 58 | n
CCOC(=O)C1(CCc2ccccc2)CCN(C(=O)c2ccoc2)CC1 | n | n | n | n | n | n | x | x
CC(Sc1nc2ncc(Cl)cc2[nH]1)C(=O)Nc1ccccc1[N+](=O)[O-] (stereo not given) | n | n | n | n | x | n | x | x
CC[C@H]1CN2CCc3cc(OC)c(OC)cc3C2C[C@@H]1C[C@H]1NCCc2cc(OC)c(OC)cc21 (stereo not given in full) | n | n | n | n | x | 22.6 | 27.4 | n
CC(C)c1ccc2c(c1)C1(NN=C(c3ccccc3)S1)C(=O)N2 (stereo not given) | n | n | n | n | n | 26 | n | n
Clc1nc(Cl)c2ncn(-c3ccccc3)c2n1 | n | n | n | n | x | 22 | 41 | 11
O=C(NCc1ccco1)C1C(=O)Nc2ccccc2C(=O)N1C1CCCCC1 (stereo not given) | n | x | x | n | x | n | x | x
c1ccc(-c2sc3ccccc3c2-c2ccc(OCCN3CCCC3)cc2)cc1 | n | n | n | n | x | 23 | n | n
CCOC1=C2CN(S(=O)(=O)c3ccc(C)cc3)[C@@H](c3ccccc3)C[C@H]2[C@H]2C(=O)N(c3ccccc3)C(=O)[C@H]2C1 | n | x | x | n | x | n | x | x
Cc1ccc(-c2cc(-c3n[nH]c(=S)o3)c3ccccc3n2)cc1 | n | n | n | n | n | 22 | n | n
COc1ccc2[nH]cc(/C=C/C(=O)c3ccccc3)c2c1 | n | n | n | n | x | 27 | 21 | 32
COc1ccc(S(=O)(=O)N2CCN(C(=O)CN3C(=O)NC4(CCCC4)C3=O)CC2)cc1 | n | n | n | n | x | n | x | x
